From PubChem BioAssay (EPA / NIEHS)
Active and inactive are the calls of the source. Rule for the calls: active = hit-call score of the fitted dose curve at least 0.9, where 1 is the maximum; inactive = score below 0.9.

Assays:
[1] = ATG_GLI_CIS: Attagene CIS-FACTORIAL HepG2 Assay for human Zinc Finger Protein GLI1 (AID 2282945); settings: HepG2, Attagene cis-factorial reporter mRNA, GLI element; actives raise or lower the signal
In short: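 Transiently transfected HepG2 cells report endogenous transcription factor activity via cis-element-driven reporter units. After 24 h compound exposure, reporter mRNA was measured by RT-PCR with capillary electrophoresis; bidirectional fitting against DMSO baseline.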

[2] = ATG_GRE_CIS: Attagene CIS-FACTORIAL HepG2 Assay for human Glucocorticoid Response Elements (GRE) (AID 2282947); settings: HepG2 GRE cis-reporter, Attagene multiplex mRNA; actives raise or lower the signal
In short: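 Fluorescence intensity of reporter-specific cDNA fragments, separated by capillary electrophoresis, provides the signal. Constructs carry cis-regulating promoters in transiently transfected HepG2 liver cells; 24 h incubation; fitting is bidirectional against DMSO.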

[3] = ATG_ISRE_CIS: Attagene CIS-FACTORIAL HepG2 Assay for human Interferon Regulatory Factor 1 (IRF1) binding to an Interferon-Stimulated Response Element (ISRE) (AID 2282948); settings: HepG2 ISRE cis-reporter (Attagene), mRNA transcription readout; actives raise or lower the signal
In short: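 Read-out: fluorescent RT-PCR products resolved by capillary electrophoresis, reporting endogenous transcription factor activity via ISRE-driven reporter mRNA in transfected HepG2 cells dosed for 24 h; gain or loss fitted relative to DMSO.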

[4] = ATG_M_32_CIS: Attagene CIS-FACTORIAL HepG2 Assay for M32 Transcription Factor (Internal Marker) (AID 2282949); settings: HepG2 Attagene cis-factorial M32 reporter, mRNA; actives raise or lower the signal;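 note: background control marker of the multiplexed CIS panel rather than a real target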
In short: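 HepG2 transfectants (cis-regulated reporter transcription units) dosed 24 h. Reporter mRNA by RT-PCR plus CE, analysed as gain or loss relative to DMSO.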

[5] = ATG_M_06_CIS: Attagene CIS-FACTORIAL HepG2 Assay for M06 Transcription Factor (Internal Marker) (AID 2282950); settings: HepG2 Attagene CIS-FACTORIAL M06 internal marker reporter; actives raise or lower the signal
In short: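 Cells (HepG2, transiently carrying cis-driven reporter units) receive chemical for 24 h before RNA isolation. Reporter cDNA is PCR-amplified, FAM-labelled by primer extension, HpaI-digested and sized on a capillary analyser.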

[6] = target: Hypoxia-inducible factor 1-alpha (Homo sapiens) (UniProt Q16665); test: ATG_HIF1a_CIS: Attagene CIS-FACTORIAL HepG2 Assay for human Hypoxia Inducible Factor 1 (HIF1A) (AID 2282951); settings: HepG2 Attagene cis-factorial HIF1a reporter transcription; actives raise or lower the signal
Chain of Hypoxia-inducible factor 1-alpha (Homo sapiens) (Q16665 whole entry, looked up): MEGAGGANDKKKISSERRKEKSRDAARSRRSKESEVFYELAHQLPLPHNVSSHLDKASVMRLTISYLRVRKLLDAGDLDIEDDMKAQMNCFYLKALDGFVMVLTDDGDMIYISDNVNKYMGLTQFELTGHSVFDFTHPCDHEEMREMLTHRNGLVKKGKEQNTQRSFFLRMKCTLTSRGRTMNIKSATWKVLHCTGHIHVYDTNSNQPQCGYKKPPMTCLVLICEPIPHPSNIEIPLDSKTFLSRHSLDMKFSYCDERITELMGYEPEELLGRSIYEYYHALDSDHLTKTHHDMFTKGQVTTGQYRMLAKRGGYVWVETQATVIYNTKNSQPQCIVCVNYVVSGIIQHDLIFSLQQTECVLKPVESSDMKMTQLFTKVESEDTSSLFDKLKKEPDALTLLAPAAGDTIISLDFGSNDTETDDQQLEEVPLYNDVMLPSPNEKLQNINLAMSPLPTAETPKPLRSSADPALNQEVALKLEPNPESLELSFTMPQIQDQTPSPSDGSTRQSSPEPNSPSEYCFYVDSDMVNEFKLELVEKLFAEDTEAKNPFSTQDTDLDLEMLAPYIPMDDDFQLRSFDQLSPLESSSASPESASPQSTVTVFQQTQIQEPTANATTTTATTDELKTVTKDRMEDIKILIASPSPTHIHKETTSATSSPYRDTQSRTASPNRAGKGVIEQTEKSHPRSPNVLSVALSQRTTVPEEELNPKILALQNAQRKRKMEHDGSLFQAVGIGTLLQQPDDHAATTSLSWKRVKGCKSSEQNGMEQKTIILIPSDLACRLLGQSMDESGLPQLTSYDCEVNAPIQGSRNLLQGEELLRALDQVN
In short: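 HepG2 cells transiently transfected with multiplexed cis-promoter reporter units; reporter mRNA read 24 h after dosing by RT-PCR, 6-FAM primer-extension labelling, HpaI digestion and capillary electrophoresis. Bidirectional fit versus DMSO baseline.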

[7] = target: Hepatocyte nuclear factor 6 (Homo sapiens) (UniProt Q9UBC0); test: ATG_HNF6_CIS: Attagene CIS-FACTORIAL HepG2 Assay for human Hepatocyte Nuclear Factor 6 (HNF6) (AID 2282952); settings: HepG2 Attagene cis-factorial HNF6 reporter transcription; actives raise or lower the signal
Chain of Hepatocyte nuclear factor 6 (Homo sapiens) (Q9UBC0 whole entry, looked up, the tested form may be a part): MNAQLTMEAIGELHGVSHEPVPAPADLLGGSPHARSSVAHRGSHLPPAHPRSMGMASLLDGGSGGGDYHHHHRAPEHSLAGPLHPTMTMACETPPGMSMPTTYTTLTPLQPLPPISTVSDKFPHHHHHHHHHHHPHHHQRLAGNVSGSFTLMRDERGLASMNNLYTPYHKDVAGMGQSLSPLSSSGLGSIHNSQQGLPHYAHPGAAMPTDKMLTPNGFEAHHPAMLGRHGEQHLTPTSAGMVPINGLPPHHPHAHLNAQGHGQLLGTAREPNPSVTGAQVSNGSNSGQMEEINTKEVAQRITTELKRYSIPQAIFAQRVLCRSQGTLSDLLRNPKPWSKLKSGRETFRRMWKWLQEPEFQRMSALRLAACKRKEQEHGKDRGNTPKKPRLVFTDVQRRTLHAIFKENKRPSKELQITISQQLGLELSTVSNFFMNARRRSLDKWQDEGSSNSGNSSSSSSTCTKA
In short: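 First, HepG2 cells were transfected with the multiplexed cis reporter library and dosed with chemical for 24 h. Next, RNA was reverse-transcribed, PCR-amplified and fluorescently labelled. Finally, HpaI-digested fragments were read by capillary electrophoresis.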

[8] = target: Heat shock factor protein 1 (Homo sapiens) (UniProt Q00613); test: ATG_HSE_CIS: Attagene CIS-FACTORIAL HepG2 Assay for human Heat Shock Transcription Factor 1 (HSE) (AID 2282953); settings: HepG2 HSE cis-reporter, Attagene RNA transcription; actives raise or lower the signal
Chain of Heat shock factor protein 1 (Homo sapiens) (Q00613 whole entry, looked up): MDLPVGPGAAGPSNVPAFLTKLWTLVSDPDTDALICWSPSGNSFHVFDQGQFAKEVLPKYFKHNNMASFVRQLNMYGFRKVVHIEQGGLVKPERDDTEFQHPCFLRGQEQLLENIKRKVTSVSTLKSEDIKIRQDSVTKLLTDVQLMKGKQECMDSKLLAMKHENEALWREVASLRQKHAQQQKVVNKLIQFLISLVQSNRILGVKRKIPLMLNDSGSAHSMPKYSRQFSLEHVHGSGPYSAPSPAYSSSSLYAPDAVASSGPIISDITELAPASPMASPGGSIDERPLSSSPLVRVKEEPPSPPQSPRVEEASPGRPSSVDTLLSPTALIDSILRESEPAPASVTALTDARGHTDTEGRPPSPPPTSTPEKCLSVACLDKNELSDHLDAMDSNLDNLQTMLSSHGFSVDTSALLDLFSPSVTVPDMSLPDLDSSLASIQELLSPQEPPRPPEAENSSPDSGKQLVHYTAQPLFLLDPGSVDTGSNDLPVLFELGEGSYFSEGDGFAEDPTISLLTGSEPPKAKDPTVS
In short: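 Liver-derived HepG2 cells carry transiently introduced multiple reporter units governed by cis promoters. Reporter RNA measured 24 h post-dose through reverse transcription, PCR amplification, fluorescent labelling and capillary electrophoresis, normalised to DMSO.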

[9] = ATG_MRE_CIS: Attagene CIS-FACTORIAL HepG2 Assay for human Metal Responsive Element (MRE) (AID 2282954); settings: HepG2 MRE cis-reporter transcription, Attagene multiplex; actives raise or lower the signal
In short: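 Measured here is mRNA induction from an MRE cis-element reporter in HepG2 after 24 h, quantified by fluorescence of labelled RT-PCR products on capillary electrophoresis; gain- and loss-of-signal fits use DMSO as baseline.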

[10] = target: Paired box protein Pax-6 (Homo sapiens) (UniProt P26367); test: ATG_Pax6_CIS: Attagene CIS-FACTORIAL HepG2 Assay for human Paired Box 6 (PAX6) (AID 2282956); settings: HepG2 CIS-FACTORIAL PAX6 reporter transcription, RNA readout; actives raise or lower the signal
Chain of Paired box protein Pax-6 (Homo sapiens) (P26367 whole entry, looked up): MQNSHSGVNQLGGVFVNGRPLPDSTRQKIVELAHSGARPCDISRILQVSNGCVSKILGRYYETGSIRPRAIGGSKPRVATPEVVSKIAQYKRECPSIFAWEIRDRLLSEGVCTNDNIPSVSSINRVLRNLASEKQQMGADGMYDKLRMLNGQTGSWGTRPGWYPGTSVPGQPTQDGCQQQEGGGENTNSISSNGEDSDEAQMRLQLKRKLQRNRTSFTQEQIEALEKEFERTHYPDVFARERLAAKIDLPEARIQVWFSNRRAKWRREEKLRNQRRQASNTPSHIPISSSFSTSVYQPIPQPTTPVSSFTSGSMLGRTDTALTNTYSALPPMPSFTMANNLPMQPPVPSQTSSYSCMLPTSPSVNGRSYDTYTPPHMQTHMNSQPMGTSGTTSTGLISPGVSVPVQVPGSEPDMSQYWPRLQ
In short: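 Readout: reporter transcript fluorescence after RT-PCR and capillary electrophoresis. Cells: HepG2, transiently transfected with cis-regulated MRTUs. Exposure 24 h. Gain or loss of signal fitted bidirectionally relative to DMSO.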

[11] = ATG_PXRE_CIS: Attagene CIS-FACTORIAL HepG2 Assay for human Pregnane X Receptor Element (PXRE) (AID 2282957); settings: HepG2 Attagene CIS-FACTORIAL PXRE reporter, mRNA; actives raise or lower the signal
In short: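 After a 24 h chemical incubation, total RNA from transfected HepG2 cells was reverse-transcribed and reporter cDNA amplified, FAM-labeled, HpaI-digested and sized by capillary electrophoresis. DMSO served as baseline for bidirectional curve fitting.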

[12] = ATG_RORE_CIS: Attagene CIS-FACTORIAL HepG2 Assay for human RAR-related Orphan Receptor Element (RORE) (AID 2282959); settings: HepG2 Attagene cis-factorial RORE reporter, mRNA; actives raise or lower the signal
In short: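 HepG2 cells transiently transfected with multiple cis-element reporter transcription units, exposed to chemical for 24 h. Reporter mRNA quantified by RT-PCR, 6-FAM primer-extension labeling, HpaI digestion and capillary electrophoresis; bidirectional fit versus DMSO baseline.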

[13] = ATG_Sox_CIS: Attagene CIS-FACTORIAL HepG2 Assay for human SRY-box transcription factor (SOX) (AID 2282960); settings: HepG2 Attagene cis-factorial SOX reporter, mRNA; actives raise or lower the signal
In short: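 HepG2 cells transiently transfected with cis-element-driven multiple reporter transcription units, dosed 24 h; reporter mRNA measured by RT-PCR, FAM labelling, HpaI digestion and capillary electrophoresis. Bidirectional fit versus DMSO baseline.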

[14] = target: Transcription factor Sp1 (Homo sapiens) (UniProt P08047); test: ATG_Sp1_CIS: Attagene CIS-FACTORIAL HepG2 Assay for human Specificity Protein 1 (Sp1) (AID 2282961); settings: HepG2 Sp1 cis-reporter transcription, actives raise or lower the signal
Chain of Transcription factor Sp1 (Homo sapiens) (P08047 whole entry, looked up): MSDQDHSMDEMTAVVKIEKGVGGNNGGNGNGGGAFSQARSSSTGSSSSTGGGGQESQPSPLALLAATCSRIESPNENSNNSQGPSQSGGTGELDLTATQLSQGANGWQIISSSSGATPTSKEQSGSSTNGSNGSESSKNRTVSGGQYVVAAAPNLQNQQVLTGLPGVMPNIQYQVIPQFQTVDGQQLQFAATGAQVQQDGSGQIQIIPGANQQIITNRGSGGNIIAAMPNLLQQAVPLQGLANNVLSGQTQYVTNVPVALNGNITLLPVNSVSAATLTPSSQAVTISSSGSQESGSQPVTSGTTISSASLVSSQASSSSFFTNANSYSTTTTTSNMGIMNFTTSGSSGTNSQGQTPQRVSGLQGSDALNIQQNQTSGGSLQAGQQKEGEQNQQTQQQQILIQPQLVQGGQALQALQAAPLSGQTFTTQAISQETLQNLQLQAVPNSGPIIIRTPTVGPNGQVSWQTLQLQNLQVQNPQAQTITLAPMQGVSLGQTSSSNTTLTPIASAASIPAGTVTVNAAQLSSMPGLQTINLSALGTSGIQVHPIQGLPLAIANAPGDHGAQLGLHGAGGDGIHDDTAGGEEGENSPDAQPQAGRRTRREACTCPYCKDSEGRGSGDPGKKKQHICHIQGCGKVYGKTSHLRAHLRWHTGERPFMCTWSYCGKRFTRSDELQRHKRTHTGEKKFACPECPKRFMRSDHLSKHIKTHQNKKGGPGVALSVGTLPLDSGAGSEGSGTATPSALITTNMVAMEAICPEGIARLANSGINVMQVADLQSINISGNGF
In short: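 HepG2 cells transiently transfected with multiple reporter transcription units driven by cis-regulatory elements; Sp1-responsive reporter mRNA measured 24 h after dosing by RT-PCR and capillary electrophoresis fluorescence, fitted bidirectionally against DMSO baseline.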

[15] = ATG_SREBP_CIS: Attagene CIS-FACTORIAL HepG2 Assay for human Sterol Regulatory Element Binding (SREBP) (AID 2282962); settings: HepG2 Attagene cis-factorial SREBP reporter, mRNA; actives raise or lower the signal
In short: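 Readout: fluorescent reporter-transcript peaks resolved by capillary electrophoresis after RT-PCR. Cells were human HepG2 carrying transfected cis-promoter reporter constructs, dosed for 24 h. Gain or loss of signal was fitted against DMSO controls.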

[16] = target: Signal transducer and activator of transcription 3 (Homo sapiens) (UniProt P40763); test: ATG_STAT3_CIS: Attagene CIS-FACTORIAL HepG2 Assay for human Signal Transducer and Activator of Transcription 3 (STAT3) (AID 2282963); settings: HepG2, Attagene cis-factorial STAT3 reporter transcription; actives raise or lower the signal
Chain of Signal transducer and activator of transcription 3 (Homo sapiens) (P40763 whole entry, looked up, the tested form may be a part): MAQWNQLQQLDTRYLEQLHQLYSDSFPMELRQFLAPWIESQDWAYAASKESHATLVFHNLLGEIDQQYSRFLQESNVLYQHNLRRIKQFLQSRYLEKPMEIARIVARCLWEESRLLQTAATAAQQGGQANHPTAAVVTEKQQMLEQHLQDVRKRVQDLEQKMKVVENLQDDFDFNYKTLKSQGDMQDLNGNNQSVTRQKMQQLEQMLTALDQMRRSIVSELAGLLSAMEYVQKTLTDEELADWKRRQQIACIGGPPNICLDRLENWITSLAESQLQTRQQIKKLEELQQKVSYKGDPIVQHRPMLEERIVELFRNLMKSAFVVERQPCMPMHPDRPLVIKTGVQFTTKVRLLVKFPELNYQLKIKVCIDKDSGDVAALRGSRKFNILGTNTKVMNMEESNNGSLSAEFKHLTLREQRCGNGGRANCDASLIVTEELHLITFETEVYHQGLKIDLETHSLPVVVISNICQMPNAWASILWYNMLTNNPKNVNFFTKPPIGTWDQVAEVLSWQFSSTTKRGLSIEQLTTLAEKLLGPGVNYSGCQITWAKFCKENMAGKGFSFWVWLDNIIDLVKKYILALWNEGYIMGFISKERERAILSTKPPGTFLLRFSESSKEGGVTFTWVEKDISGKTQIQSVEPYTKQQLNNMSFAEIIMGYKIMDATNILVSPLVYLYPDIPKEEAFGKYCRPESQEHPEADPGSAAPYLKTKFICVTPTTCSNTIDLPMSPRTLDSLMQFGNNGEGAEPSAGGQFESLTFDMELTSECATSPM
In short: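 Fluorescence intensity of 6-FAM-labelled reporter fragments, separated by capillary electrophoresis after RT-PCR, gave the signal. Cells were HepG2 transfected with cis-element reporter units and treated 24 h; fitting was bidirectional relative to DMSO.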

[17] = ATG_TA_CIS: Attagene CIS-FACTORIAL HepG2 Assay for human TA Basal Promoter (AID 2282964); settings: HepG2 Attagene CIS-factorial TA basal promoter reporter; actives raise or lower the signal
In short: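 Background internal-marker endpoint from a 52-component HepG2 cis-reporter panel. Cells treated 24 h; reporter transcripts quantified via RT-PCR and CE fluorescence against DMSO baseline.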

[18] = target: Bile acid receptor (Homo sapiens) (UniProt Q96RI1); test: ATG_IR1_CIS: Attagene CIS-FACTORIAL HepG2 Assay for human Nuclear Receptor Subfamily 1 Group H Member 4 (NR1H4), IR1 submotif (AID 2282946); settings: IR1 reporter transcription, actives raise or lower the signal
Chain of Bile acid receptor (Homo sapiens) (Q96RI1 whole entry, looked up): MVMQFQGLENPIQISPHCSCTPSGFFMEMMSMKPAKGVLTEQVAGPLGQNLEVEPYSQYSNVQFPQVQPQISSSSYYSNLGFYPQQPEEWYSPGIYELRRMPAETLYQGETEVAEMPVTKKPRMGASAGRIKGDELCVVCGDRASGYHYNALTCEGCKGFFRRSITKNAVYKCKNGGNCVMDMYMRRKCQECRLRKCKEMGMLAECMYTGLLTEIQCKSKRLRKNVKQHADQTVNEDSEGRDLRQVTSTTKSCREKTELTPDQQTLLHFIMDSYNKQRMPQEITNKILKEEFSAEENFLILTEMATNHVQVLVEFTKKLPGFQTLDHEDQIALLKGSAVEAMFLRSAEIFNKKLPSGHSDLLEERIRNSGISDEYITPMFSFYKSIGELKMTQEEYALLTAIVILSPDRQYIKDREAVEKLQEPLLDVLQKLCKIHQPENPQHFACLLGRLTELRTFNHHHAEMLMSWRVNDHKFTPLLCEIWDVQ
In short: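 Fluorescence of capillary-separated, HpaI-digested RT-PCR reporter products gave IR1-element mRNA induction in HepG2 cells 24 h after dosing. Endogenous transcription factors drove the cis-regulated reporters; activity was fitted bidirectionally against DMSO.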

[19] = ATG_PBREM_CIS: Attagene CIS-FACTORIAL HepG2 Assay for human Phenobarbital-responsive Enhancer Module (PBREM) (AID 2282955); settings: HepG2 PBREM cis-reporter, Attagene multiplexed transcription; actives raise or lower the signal
In short: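 HepG2 cells transiently transfected with multiple cis-regulated reporter transcription units; endogenous factor activity at the PBREM element measured as reporter mRNA 24 h after dosing, via RT-PCR and capillary electrophoresis of fluorescent fragments; bidirectional fitting versus DMSO.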

[20] = ATG_PPRE_CIS: Attagene CIS-FACTORIAL HepG2 Assay for human Peroxisome Proliferator-activated Response Element (PPRE) (AID 2282958); settings: HepG2 PPRE cis-element reporter, Attagene transcription factor profiling; actives raise or lower the signal
In short: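 HepG2 cells transiently transfected with multiplexed cis-element reporter units measure endogenous transcription factor activity. After 24 h compound exposure, reporter mRNA is quantified by RT-PCR, 6-FAM labeling, HpaI digestion and capillary electrophoresis; bidirectional fits are made against DMSO baseline.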

Measured: AC50

CC(CCO)CC(C)(C)C (centres undefined)
not listed: [18] | [19] | [20]
inactive: all other assays above

CCCCCc1cccc(=O)o1
active: [11] 25.1 µM
not listed: [2] | [4]
inactive: all other assays above

CC12CCC(C1)C(C)(C)C2O (centres undefined)
not listed: [2] | [10] | [17]
inactive: all other assays above

O=C(C=Cc1ccccc1)OCCCc1ccccc1
active: [11] 19.9 µM
not listed: [10] | [18] | [20]
inactive: all other assays above
